Experiment [1] can be described thus: Nuclear factor erythroid 2-related factor 2/antioxidant responsive element (Nrf2/ARE) small molecule agonists: qHTS cell viability counter screen in human keratinocytes (AID 1919968; active = well fitted curve in the direction sought with a large enough effect in the repeat runs; an effect the other way counts as inactive or inconclusive; also: nearly all actives have a fitted effect of over 55% in size). In short, it runs like this: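 Parallel cytotoxicity read: KeratinoSens HaCaT cells, compound treatment 23 h, viability by CellTiter-Fluor fluorescence 1 h post-reagent.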
The nature of experiment [2]: Nuclear factor erythroid 2-related factor 2/antioxidant responsive element (Nrf2/ARE) small molecule agonists: luciferase reporter gene qHTS assay in human keratinocytes (AID 1919969). Also: nearly all actives have a fitted effect of over 35% in size. Background: Reporter assays use an easily measured gene product as a stand-in for the process of interest.
Experiment [3] concerns the target Gonadotropin-releasing hormone receptor (Homo sapiens) (UniProt P30968). As to the kind of experiment: Human gonadotropin-releasing hormone receptor (GnRHR) small molecule agonists, calcium flux assay in GnRHR-HEK293 cells (AID 1920063). Also: nearly all actives have a fitted effect of over 35% in size. A digest of the protocol:
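Calcium flux, agonist mode, human GnRHR stably integrated in HEK293; dye 1 h at 37 C before compound; Ex/Em=480/540 kinetic read, 3 min; 15 concentrations, triplicate.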
On the technique in general: Calcium assays in cells follow changes in intracellular calcium, usually with a dye or a luminescent sensor.

The target in experiment [4] is KiSS-1 receptor (Homo sapiens) (UniProt Q969F8). Kind of experiment: Human kisspeptin (KISS1R) small molecule agonists, calcium flux assay in KISS1R-HEK293 cells (AID 1920064; active = well fitted curve in the direction sought with a large enough effect in the repeat runs; an effect the other way counts as inactive or inconclusive). In short, it runs like this:
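Triplicate 15-concentration series were applied to dye-loaded human KISS1R HEK293 cells, and agonist-evoked calcium fluorescence was captured for 3 min.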

Experiment [5] in a line: p53 small molecule agonists, cell-based qHTS assay with human liver microsomes (AID 1963577).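 Also: p53 response element beta-lactamase reporter cells with liver microsomes plus NADPH.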 A digest of the protocol:
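Steps: plate p53RE-bla cells, incubate 5 h at 37 C; add compound in DMSO; add microsomes (0.5 mg/mL final) and NADPH (0.5 mg/mL final); incubate 16 h at 37 C; add LiveBLAzer, 2 h RT; read fluorescence.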
For orientation: qHTS replaces the single test concentration by a dilution series.

A short description of experiment [6]: p53 small molecule agonists, cell-based qHTS assay with rat liver microsomes (AID 1963578). A digest of the protocol:
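Metabolic activation is supplied by rat liver microsomes with NADPH (each 0.5 mg/mL final). p53RE-bla cells incubate with compound 16 h at 37 C; reporter activity is measured by LiveBLAzer fluorescence.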

The nature of experiment [7]: p53 small molecule agonists, cell-based qHTS assay with rat liver microsomes: qHTS cell viability counter screen (AID 1963580). Also: nearly all actives have a fitted effect of over 45% in size. A digest of the protocol:
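After the beta-lactamase ratio was read, CellTiter-Glo was added to the same wells and luminescence measured at 30 min; cells had been treated 16 h at 37 C with compounds, rat liver microsomes and NADPH (0.5 mg/mL final each).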

Experiment [8] can be described thus: p53 small molecule agonists, cell-based qHTS assay (AID 1963582; active = well fitted activation curve with a large enough effect in the signal ratio in the repeat runs, not every such curve was filed as active; the % refers to the signal ratio). A digest of the protocol:
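Beta-lactamase reporter cells (p53RE-bla) treated with compounds for 16 h at 37 C; FRET substrate, 2 h, room temperature; fluorescence intensity.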

In experiment [9] the target is 5-hydroxytryptamine receptor 2A (Homo sapiens) (UniProt P28223). Kind of experiment: 5-hydroxytryptamine receptor 2A (HTR2A) small molecule antagonists, cell-based qHTS assay (AID 1963586). Also: nearly all actives have a fitted effect of over 45% in size. Also: potency is read from the fitted curve at half-maximal effect. A digest of the protocol:
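CHO cells stably expressing human HTR2A were plated for 18 h at 37 C, then loaded with calcium dye for 1 h. Compounds were preincubated 5 min at room temperature before DOI (4 nM solution) was added. Kinetic fluorescence was read for 3 min.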

Experiment [10] shares this target. As to the kind of experiment: 5-hydroxytryptamine receptor 2A (HTR2A) small molecule agonists, cell-based qHTS assay (AID 1963587). Also: nearly all actives have a fitted effect of over 30% in size. Also: potency is read from the fitted curve at half-maximal effect. A digest of the protocol: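 CHO cells stably expressing human HTR2A, plated 18 h, loaded with calcium dye 1 h at 37 C. Agonist mode: compounds added and intracellular calcium fluorescence recorded kinetically for 2 min at 1 sec intervals.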

In experiment [11] the target is Muscarinic acetylcholine receptor M1 (Homo sapiens) (UniProt P11229). Kind of experiment: Cholinergic receptor muscarinic 1 (CHRM1) small molecule antagonists, cell-based qHTS assay (AID 1963588). Also: nearly all actives have a fitted effect of over 40% in size. In short, it runs like this:
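Compounds were tested at 15 concentrations in three independent runs. Dye-loaded CHRM1-CHO cells were exposed 5 min at room temperature before stimulation by acetylcholine added at 50nM. Intracellular calcium was read kinetically on FDSS for 3 min.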

Experiment [12] has the same target. As to the kind of experiment: Cholinergic receptor muscarinic 1 (CHRM1) small molecule agonists, cell-based qHTS assay (AID 1963589). Also: nearly all actives have a fitted effect of over 35% in size. A digest of the protocol: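 qHTS, 15-point titration, 3 independent runs: compounds pin-transferred onto dye-loaded CHRM1-CHO cells (human M1), calcium fluorescence followed every second to detect agonism.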
Experiment [13] can be described thus: cAMP Responsive Elements (CRE) small molecule antagonists, cell-based qHTS assay (AID 1963591; active = well fitted inhibition curve with a large enough effect in the signal ratio in the repeat runs, not every such curve was filed as active; the % refers to the signal ratio). A digest of the protocol: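 Fluorescence intensity from cleaved LiveBLAzer B/G substrate (2 h, room temperature) quantified CRE-bla activity in HEK 293T cells exposed 3 h to compound with 0.25 uM final NKH477.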
Experiment [14] concerns the target Beta-2 adrenergic receptor (Homo sapiens) (UniProt P07550). As to the kind of experiment: Adrenergic beta2 receptor (ADRB2) small molecule antagonists, cell-based qHTS assay (AID 1963592). Also: series mostly up to about 92 µM; nearly all actives have a fitted effect of over 50% in size. In short, it runs like this: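 Assay format: CHO-ADRB2 cells, 18-20hr seeding at 37C/5% CO2, then compound plus 1nM isoproterenol agonist mix for 0.5hr RT. Homogeneous time-resolved fluorescence cAMP detection after 1hr, expressed as 665/615 nm ratio.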

Experiment [15] deals with D(2) dopamine receptor (Homo sapiens) (UniProt P14416). Kind of experiment: Dopamine D2 receptor (DRD2) small molecule agonists, cell-based qHTS assay (AID 1963594). Also: nearly all actives have a fitted effect of over 35% in size. A digest of the protocol: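 HEK293 cells stably expressing human DRD2, pre-treated with PDE inhibitor Ro20-1724 (0.1 mM final) and compound 10 min at room temperature, then stimulated with NKH477 (200nM […]) for 30 min. cAMP read by HTRF (665/620 nm).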

Experiment [16] has the same target. Kind of experiment: Dopamine D2 receptor (DRD2) small molecule antagonists, cell-based qHTS assay (AID 1963595; active = well fitted inhibition curve with a large enough effect in the signal ratio in the repeat runs, with a control signal flat; the % refers to the signal ratio). A digest of the protocol: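 Antagonist mode in DRD2-HEK293 cells: after compound addition with 0.1 mM Ro20-1724, cells received quinpirole (12 nM) and NKH477 (200 nM) for 30 min at room temperature; HTRF cAMP read after 1 h detection.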
The nature of experiment [17]: G protein-coupled receptor (GPCR) small molecule agonists, calcium flux assay: HEK293 wild type cell line counter screen (AID 1920065). A digest of the protocol:
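Non-specific calcium responders were flagged by adding DMSO-dissolved compounds to dye-loaded cells and reading 480/540 nm fluorescence each second for 3 min; ATP served as positive control.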

A short description of experiment [18]: p53 small molecule agonists, cell-based qHTS assay with human liver microsomes: qHTS cell viability counter screen (AID 1963579). Also: nearly all actives have a fitted effect of over 45% in size. In short, it runs like this:
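After the 460/530 nm beta-lactamase read, CellTiter-Glo was added to the same wells and luminescence measured after 30 min at room temperature, giving viability of p53RE-bla cells treated 16 h with compounds plus microsomes and NADPH.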

The nature of experiment [19]: p53 small molecule agonists, cell-based qHTS assay: qHTS cell viability counter screen (AID 1963581). Also: nearly all actives have a fitted effect of over 45% in size. A digest of the protocol:
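Multiplexed with the reporter read, a CellTiter-Glo step (30 min, room temperature) gauges ATP-based viability of HCT-116 p53RE-bla cells after 16 h compound incubation at 37 C.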

A short description of experiment [20]: cAMP Responsive Elements (CRE) small molecule agonists, cell-based qHTS assay (AID 1963590). In short, it runs like this: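 Quantitative HTS for CRE agonists: HEK 293T CRE-bla cells, overnight plating, 3 h compound incubation at 37 C/5% CO2, then 2 h room-temperature LiveBLAzer B/G FRET substrate loading.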

The structures appear in SMILES notation. A number with no mark means an inactive call. Records with an inconclusive call do not appear. Activity calls are given as the source filed them. Unless noted, calls follow the shape of the full dose curve.

D(2) dopamine receptor (Homo sapiens), sequence (P14416 whole entry, looked up): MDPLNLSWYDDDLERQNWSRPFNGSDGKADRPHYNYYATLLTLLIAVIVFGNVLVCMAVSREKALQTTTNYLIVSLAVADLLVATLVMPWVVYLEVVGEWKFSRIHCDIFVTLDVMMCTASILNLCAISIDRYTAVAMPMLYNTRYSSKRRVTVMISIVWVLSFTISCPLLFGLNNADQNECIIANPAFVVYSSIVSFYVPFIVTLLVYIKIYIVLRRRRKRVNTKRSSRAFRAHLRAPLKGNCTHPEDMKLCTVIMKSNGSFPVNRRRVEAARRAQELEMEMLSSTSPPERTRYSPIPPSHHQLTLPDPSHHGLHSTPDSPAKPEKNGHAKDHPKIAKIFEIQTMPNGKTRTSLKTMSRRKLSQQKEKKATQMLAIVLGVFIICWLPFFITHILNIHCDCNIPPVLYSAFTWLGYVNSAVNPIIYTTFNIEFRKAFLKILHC
KiSS-1 receptor (Homo sapiens), sequence (Q969F8 whole entry, looked up): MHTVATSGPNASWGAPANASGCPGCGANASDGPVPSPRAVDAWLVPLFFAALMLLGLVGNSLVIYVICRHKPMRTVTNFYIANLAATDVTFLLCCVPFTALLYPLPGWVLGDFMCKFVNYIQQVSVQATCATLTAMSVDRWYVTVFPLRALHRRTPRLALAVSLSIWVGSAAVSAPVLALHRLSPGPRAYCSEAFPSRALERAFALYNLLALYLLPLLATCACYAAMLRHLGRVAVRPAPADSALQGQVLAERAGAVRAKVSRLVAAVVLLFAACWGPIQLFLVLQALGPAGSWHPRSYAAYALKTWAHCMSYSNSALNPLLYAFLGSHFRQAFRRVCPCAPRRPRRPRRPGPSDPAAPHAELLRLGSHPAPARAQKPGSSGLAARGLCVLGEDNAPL
Muscarinic acetylcholine receptor M1 (Homo sapiens), sequence (P11229 whole entry, looked up): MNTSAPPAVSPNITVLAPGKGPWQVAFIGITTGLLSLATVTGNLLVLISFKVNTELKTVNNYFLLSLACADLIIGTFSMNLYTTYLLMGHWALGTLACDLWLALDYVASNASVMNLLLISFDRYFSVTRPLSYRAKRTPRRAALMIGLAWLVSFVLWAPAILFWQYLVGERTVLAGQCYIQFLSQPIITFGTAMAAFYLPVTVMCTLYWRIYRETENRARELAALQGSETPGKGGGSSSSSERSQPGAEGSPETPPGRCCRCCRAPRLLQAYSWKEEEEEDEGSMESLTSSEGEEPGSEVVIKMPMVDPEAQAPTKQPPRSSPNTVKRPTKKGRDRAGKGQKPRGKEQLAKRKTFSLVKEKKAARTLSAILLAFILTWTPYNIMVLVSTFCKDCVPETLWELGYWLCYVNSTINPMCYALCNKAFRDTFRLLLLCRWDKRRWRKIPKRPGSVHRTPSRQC
Beta-2 adrenergic receptor (Homo sapiens), sequence (P07550 whole entry, looked up): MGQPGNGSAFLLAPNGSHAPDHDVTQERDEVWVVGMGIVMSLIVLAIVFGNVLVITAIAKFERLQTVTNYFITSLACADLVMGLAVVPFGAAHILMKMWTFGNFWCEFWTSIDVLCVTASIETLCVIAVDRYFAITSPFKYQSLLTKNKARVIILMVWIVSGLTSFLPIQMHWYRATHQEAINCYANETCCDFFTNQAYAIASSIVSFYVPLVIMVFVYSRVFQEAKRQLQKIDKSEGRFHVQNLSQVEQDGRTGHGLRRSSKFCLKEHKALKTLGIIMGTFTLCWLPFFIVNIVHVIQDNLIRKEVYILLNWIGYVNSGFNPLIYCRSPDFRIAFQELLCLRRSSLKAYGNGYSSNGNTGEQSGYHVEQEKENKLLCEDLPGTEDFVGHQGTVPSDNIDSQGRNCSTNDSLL
5-hydroxytryptamine receptor 2A (Homo sapiens), sequence (P28223 whole entry, looked up): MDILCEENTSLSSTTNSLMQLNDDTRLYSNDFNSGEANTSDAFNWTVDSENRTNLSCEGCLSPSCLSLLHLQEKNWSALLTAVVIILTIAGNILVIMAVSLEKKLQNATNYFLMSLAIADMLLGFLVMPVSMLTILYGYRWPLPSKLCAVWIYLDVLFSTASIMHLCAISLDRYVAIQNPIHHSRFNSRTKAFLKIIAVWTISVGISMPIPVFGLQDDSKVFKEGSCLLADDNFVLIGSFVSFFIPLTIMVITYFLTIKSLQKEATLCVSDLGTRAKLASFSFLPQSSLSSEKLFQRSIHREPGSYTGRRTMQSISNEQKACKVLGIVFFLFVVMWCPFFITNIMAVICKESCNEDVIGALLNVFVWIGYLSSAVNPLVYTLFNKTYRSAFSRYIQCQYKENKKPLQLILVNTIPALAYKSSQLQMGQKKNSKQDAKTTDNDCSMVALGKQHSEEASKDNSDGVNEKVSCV
Gonadotropin-releasing hormone receptor (Homo sapiens), sequence (P30968 whole entry, looked up): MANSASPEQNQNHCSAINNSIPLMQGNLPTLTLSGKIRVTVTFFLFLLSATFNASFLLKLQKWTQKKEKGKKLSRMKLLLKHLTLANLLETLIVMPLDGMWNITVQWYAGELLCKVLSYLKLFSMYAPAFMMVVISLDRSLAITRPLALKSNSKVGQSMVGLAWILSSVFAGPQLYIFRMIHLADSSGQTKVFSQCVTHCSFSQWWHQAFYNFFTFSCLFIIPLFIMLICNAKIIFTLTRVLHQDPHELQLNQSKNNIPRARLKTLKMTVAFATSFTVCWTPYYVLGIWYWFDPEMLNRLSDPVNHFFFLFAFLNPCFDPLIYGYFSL

As to `Cc1ccc2c(c1)c1c3n2CCNC3CCC1` (centres undefined), the Potency entry in [1], in experiment [2], in [3], in experiment [5], in experiment [6] and in experiment [7] was “inactive” in each case. Moreover, the Potency entry in experiment [8], in experiment [11], in experiment [12], in experiment [13], in experiment [14] and in experiment [15] was “inactive” each time. In addition, in experiment [16], the Potency entry is “inactive”. The result in experiment [4] was inactive. The values for the Potency in experiment [9] and in [10] were 18.3 µM (active) and 9.52 µM (active), respectively.

On to `CC(O)c1ccccc1` (centres undefined), for which the Potency entry in [1], in experiment [2], in experiment [3], in [5], in experiment [6] and in [18] was “inactive” throughout. Further, the Potency result in [7], in [19], in experiment [8], in experiment [9], in [10] and in [11] was “inactive” each time. Also, the Potency result in experiment [12], in experiment [20], in experiment [13], in experiment [14] and in experiment [16] was “inactive” each time. For the same molecule, in experiment [17], the outcome was inactive.

As to `Cc1c(NC(C)C)c(=O)n(-c2ccccc2)n1C`, the Potency result in [1], in experiment [2], in experiment [3], in [5], in [6] and in [18] was “inactive” each time. Also, the Potency result in experiment [7], in experiment [19], in experiment [8], in experiment [9], in [10] and in experiment [11] was “inactive” each time. The Potency entry in experiment [12], in experiment [20], in [13], in [14], in experiment [15] and in experiment [16] was “inactive” in each case. For the same molecule, in experiment [17], the outcome was inactive.

Consider `CCOC(=O)CC(CC(=O)OCC)(OC(C)=O)C(=O)OCC`, for which the Potency entry in [1], in experiment [2], in experiment [3], in experiment [6], in experiment [18] and in [7] was “inactive” each time. Moreover, the Potency result in experiment [9], in [10], in [11], in experiment [12], in experiment [20] and in [13] was “inactive” each time. Besides, the Potency entry in [14], in experiment [15] and in [16] was “inactive” throughout. Further, the outcome in experiment [4] was inactive.

In the case of `O=Cc1cccc(Br)c1`, the Potency entry in experiment [1], in [2], in [3], in [5], in experiment [6] and in experiment [7] was “inactive” throughout. Besides, the Potency entry in experiment [19], in [9], in [10], in experiment [11], in [12] and in experiment [20] was “inactive” each time. The Potency entry in experiment [13], in experiment [14], in experiment [15] and in [16] was “inactive” each time. For the same molecule, the outcome in experiment [4] was inactive.

In the case of `CC(=O)Nc1ccc(N)cc1`, the Potency result in experiment [1], in experiment [2], in experiment [3], in experiment [6], in experiment [7] and in experiment [19] was “inactive” in each case. Besides, the Potency entry in experiment [8], in experiment [9], in experiment [10], in experiment [11], in [13] and in [14] was “inactive” throughout. Besides, the Potency entry in experiment [15] and in [16] was “inactive” each time. In [4], the outcome was inactive.

Turning to `CCCCCc1ccc(Cl)cc1`, the Potency entry in [1], in experiment [2], in [3], in [5], in experiment [6] and in experiment [18] was “inactive” each time. Further, the Potency entry in [7], in experiment [19], in experiment [8], in [9], in experiment [10] and in experiment [11] was “inactive” in each case. Also, the Potency entry in experiment [12], in [20], in experiment [14], in experiment [15] and in experiment [16] was “inactive” throughout. The outcome in experiment [17] was inactive.

The values are drawn from PubChem BioAssay (Tox21).
